Source: PubChem BioAssay (National Center for Advancing Translational Sciences (NCATS))
Rows were chosen to be rich in hits. Some 2.9% of all compounds tested hit in one or more screens of this group.
S2 tox: viability counter-screen for ATXN expression inhibitors. Potency, µM (top dose mostly 56.7 µM), hits mostly cytotoxic. hit rate 0.49% among 400,000. S2 cells (HEK-293 line with an ATXN2-luciferase reporter) viability, CellTiter-Fluor protease fluorescence, 24 h; further: nearly all actives have a fitted effect of over 40% in size
Nrf2 inh: blocks Nrf2 signaling | hit rate 2.1% among 360,000 | A549 ARE-Fluc reporter, luciferase luminescence, 18-24 h | AID 504444 | Potency, µM (series often up to 46 µM), for the others: top-dose activity change, negative = inhibition, actives largely listed as inhibitors; further: on the % scale 0 is the no-effect control and ±100 the full control effect; nearly all actives have a fitted effect of over 60% in size
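Concentration-response testing used A549 ARE_Fluc cells at 5000 cells/well. Following an 18-24 h compound incubation, viability was read by fluorescence (Ex 405/Em 525) and luciferase output by luminescence.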
ATXN2 expr inh: ATXN2 expression inhibition | AID 1745845 | hit rate 0.72% among 360,000 | HEK-293 ATXN2-luciferase reporter, luminescence, 24 h | Potency, µM (series often up to 57 µM), without a hit: at the highest dose activity change, negative = inhibition, hits mostly inhibitors; further: on the % scale 0 is the no-effect control and ±100 the full control effect; nearly all actives have a fitted effect of over 55% in size
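ATXN2-luciferase reporter cells (luciferase flanked by upstream and downstream ATXN2 gene portions) were treated 24 h at 37 °C with compounds at up to 57 uM. SteadyGlo luminescence gave expression; GF-AFC fluorescence gave viability.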
A549 viability: kills or reduces viability of A549 cells in Nrf2 counter-screen | A549 ARE-Fluc cells, CellTiter-Fluor viability, 18-24 h | Potency, µM (top dose mostly 46 µM), without a hit: at the top dose activity change, negative = cytotoxicity, actives largely listed as inhibitors | hit rate 0.16% among 390,000; further: on the % scale 0 is the no-effect control and ±100 the full control effect
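A549 ARE_Fluc cells in 5% FBS OPTI-MEM were exposed to compounds in concentration-response for 18-24 h at 37 deg C. Viability was read by CellTiter-Fluor fluorescence (Ex 405/Em 525) after 30 min, before the luciferase read.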
Nrf2 activator: activates Nrf2 signaling; AREc32 ARE-luciferase reporter (MCF7-derived line), luminescence, 24 h; Potency, µM (doses to about 46.1 µM), for the others: at the top dose activation, actives largely listed as activators; hit rate 0.31% among 410,000; AID 624171; further: % of control where 0% means no effect; nearly all actives have a fitted effect of over 65% in size
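AREc32_Fluc, 1000 cells/well, OPTI-MEM + 5% FBS, o/n 37 deg C 5% CO2; 23 nL cpd by pin tool, 24 hr; Steady-Glo 30 min RT, luminescence.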
An asterisk follows results filed as active; i = inactive; ? = inconclusive; / = no result given. The call rests on the fitted dose curve; in most records, active means well fitted curve in the direction sought with a large enough effect; inconclusive means small, poorly fitted or top-dose-only effect, or another doubt; inactive means no such curve, though single readings can be large; an effect the other way counts as inactive or inconclusive. Potency means the concentration at half of the fitted maximal effect.

SMILES | S2 tox | Nrf2 inh | ATXN2 expr inh | A549 viability | Nrf2 activator
COc1ccc(NC(=O)Nc2ccc(Cc3ccncc3)cc2)c(OC)c1 | i | 16µM* | -2% | -6% | 0%
O=C(CCCN1C(=O)/C(=C/c2ccccc2Cl)SC1=S)Nc1cccnc1 | 14µM* | ? | ? | ? | -1%
COc1ccccc1NC(=O)CSc1nc2n[nH]c(C)c2c(=N)n1-c1ccccc1Cl | i | 13µM* | ? | -10% | 1%
CCC1(c2ccccc2)NC(=O)N(CC(=O)Nc2ccc(Cl)c(S(=O)(=O)N3CCCCC3)c2)C1=O (stereo not drawn) | i | ? | -3% | -15% | 3%
CC(C)N(C(=O)[C@H]1C[C@H](CC(=O)NCCC2=CCCCC2)C(=O)N2CCc3c([nH]c4ccc(Cl)cc34)[C@]12C)C(C)C | i | 21µM* | -7% | ? | 0%
CC(C)(C)c1ccc(C(=O)NCCOc2ccccc2F)cc1 | i | ? | 13µM* | 0% | -1%
Cc1ccc(S(=O)(=O)Nc2nc3ccccc3nc2NCc2ccco2)cc1C | i | 21µM* | -9% | -5% | 5%
O=c1cc(N2CCCCC2)c(-c2ccccc2)nn1Cc1c(Cl)cccc1Cl | ? | 18µM* | ? | ? | 0%
CC[C@H](C)[C@H]1O[C@]2(CC[C@@H]1C)C[C@@H]1C[C@@H](CC=C(C)[C@@H](O[C@H]3C[C@H](OC)[C@@H](O[C@H]4C[C@H](OC)[C@@H](O)[C@H](C)O4)[C@H](C)O3)[C@@H](C)C=CC=C3CO[C@@H]4[C@H](O)C(C)=C[C@@H](C(=O)O1)[C@]34O)O2 | 3.5µM* | 5.8µM* | 3.5µM* | 23µM* | 5%
COc1ccc(CC(=O)NNC(=O)c2cnccn2)cc1 | i | 2% | / | 6% | -1%
Oc1cccc(C=NNc2ccccn2)c1 | i | -2% | 43% | -1% | 13µM*
CC1CC(C)(C)CC2(C1)NC(=O)N(CC(=O)N1CCN(Cc3ccc(C#N)cc3)CC1)C2=O (stereo not drawn) | i | 1.8µM* | -11% | -14% | 0%
CCOc1ccc(C2c3c(ncn(-c4ccccc4)c3=N)Oc3ccc4ccccc4c32)cc1OCC (stereo not drawn) | / | 16µM* | / | 21µM* | /
Cc1ccc(NC(=O)c2cnc(N3CCN(c4ccccn4)CC3)c3ccccc23)c(Br)c1 | i | 15µM* | ? | -12% | -1%
CCC(=O)c1cn(CC(=O)Nc2cccc(C)c2C)c2ccccc12 | i | -6% | -2% | 0% | 0%
O=C(O)Cc1c[nH]c2ccccc12 | i | ? | -1% | 1% | 2%
Cc1ccc(S(=O)(=O)c2cc(C)cc(S(=O)(=O)Nc3ccc(C(=O)O)cc3)c2C)cc1 | i | -4% | 10% | 0% | 0%
COc1cccc(-c2csc(N3CCN(C(=O)Nc4ccc(Cl)cc4)CC3)n2)c1 | ? | 15µM* | / | ? | -1%
CCOc1ccccc1NC(=O)CN(c1ccc(C)cc1)S(=O)(=O)c1c(C)noc1C | i | 16µM* | -14% | -4% | 0%
Nc1nc(SCc2ccc(Cl)cc2Cl)nc2nc3c(cc12)CCCC3 | ? | 23µM* | ? | -16% | 4%
Cc1ccc(S(=O)(=O)N2CCN(C(=O)CCOc3ccccc3C)CC2)cc1C | i | ? | -11% | -1% | 0%
S=C(NC12CC3CC(CC(C3)C1)C2)N1CCCC1 | i | 4% | 0% | -1% | 2%
CN(C)c1ccc(/C=C/c2ccc3ccccc3[n+]2C)cc1 | 10µM* | 15µM* | ? | 23µM* | -2%
CCOc1ccccc1CNC(=O)c1ccc(NC(=O)N2CCSc3ncccc32)cc1 | / | 18µM* | / | 2% | 1%
CCC(C)(C)c1ccc(OCCCC[n+]2ccccc2)c(C(C)(C)CC)c1 | i | 23µM* | ? | ? | -3%
SMILES | S2 tox | Nrf2 inh | ATXN2 expr inh | A549 viability | Nrf2 activator
COCCCn1c(O)c(/C=C2\N=C(C#N)C(=Nc3ccc(C)cc3)O2)sc1=S | 35µM* | ? | ? | ? | 10%
CC(C)Cn1c(SCC(=O)Nc2cccc(S(N)(=O)=O)c2)nc2ccccc2c1=O | i | 21µM* | -15% | -20% | 0%
O=C(O)c1cccc(NC(=O)c2cccc(S(=O)(=O)N3CCc4ccccc43)c2)c1 | i | 10% | 2% | 10% | 3%
O=C(Nc1ccc2[nH]c3c(c2c1)CCCC3)c1ccco1 | i | ? | 16% | -7% | 13µM*
O=C1Nc2ccccc2C12OCC(COc1ccc(Cl)cc1)O2 (stereo not drawn) | i | ? | -4% | -7% | 1%
O=C(O)CSc1c(-c2ccccc2)c2cc(Cl)ccc2[nH]c1=O | i | 7% | -6% | 10% | 0%
COc1ccc(-c2noc(CSc3nnc(Cc4ccccc4)n3-c3cccc(C)c3)n2)cc1 | / | 23µM* | ? | ? | 0%
CC(=O)Nc1ccc(S(=O)(=O)Oc2ccc(C(=S)N3CCCCC3)cc2)cc1 | i | 21µM* | -27% | -17% | 1%
COc1cccc(OC)c1C(=O)Nn1c(C2CCC2)nc2ccccc2c1=O | ? | / | 3% | -3% | 0%
COC(=O)C1=C(C(=O)OC)C(C(=O)OC)C(C(=O)OC)C(C(=O)OC)(C(=O)OC)C(C(=O)OC)=C1C(=O)OC (stereo not drawn) | 34µM* | ? | ? | -19% | 9%
CCN1C(=O)c2cccc3cccc1c23 | i | -6% | 15% | 12% | 7%
Cn1nnnc1SCCNCc1ccccc1OCc1ccc(Cl)cc1Cl | / | 12µM* | / | -1% | -5%
CCCN(CCC)C(=O)CSc1nc2n[nH]c(C)c2c(=N)n1-c1ccc(OCC)cc1 | i | / | -3% | ? | 0%
CCOC(=O)c1c(C)[nH]c(C(=O)N(C)CC(=O)Nc2ccc(OCC)c(OCC)c2)c1C | / | / | / | / | 0%
COc1ccccc1OC(C)C(=O)Nc1nc(-c2ccc(S(=O)(=O)N3CCOCC3)cc2)cs1 (stereo not drawn) | ? | 4% | 5% | ? | 0%
COC(=O)c1sccc1NC(=O)c1ccc(C)o1 | i | -8% | -3% | -3% | ?
COc1cc(/C=C/C(=O)c2ccc(O)cc2)ccc1OCC#N | ? | 26µM* | ? | ? | ?
N#CNC(=Nc1cccc(F)c1)SCc1ccccc1 | i | -24% | / | 2% | 11%
CCC(=O)NC(c1ccc(C)cc1)c1cc(Cl)c2cccnc2c1O (stereo not drawn) | ? | ? | ? | -16% | 3%
O=C(N/N=C/c1cc([N+](=O)[O-])ccc1O)c1c[nH]c2ccccc12 | i | -20% | 14µM* | -4% | 0%
COCCNc1c2c(nc3ccccc13)CCC2 | i | 3% | -3% | 1% | -1%
O=C(Nc1ccc(S(=O)(=O)Nc2ncccn2)cc1)C1COc2ccccc2O1 (stereo not drawn) | i | ? | 20% | 1% | 0%
